# TDP1 cell noCPT: qHTS for Inhibitors of human tyrosyl-DNA phosphodiesterase 1 (TDP1): qHTS in cells in absence of CPT. DT40 Tdp1-/- hTDP1 cells, no CPT, ATP luminescence, 48 h. Potency, µM (top dose mostly 46.2 µM), for inactives: top-dose activity change, negative = growth inhibition, most hits filed as inhibitors. 420,000 compounds, 15% hits; note: % is set by controls: 0 for no effect and ±100 for the full control effect; nearly all actives have a fitted effect of over 55% in size
#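 DT40 Tdp1-/-;hTDP1 cells, no CPT (DMSO vehicle only), 400 cells/well; compounds pin-transferred; ≥48 hr, 37 °C; CellTiter-Glo 30 min RT dark, luminescence read.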
# HT1080NT lethal: kills 2HG-producing HT-1080-NT fibrosarcoma cells | 360,000 compounds, 1.6% hits | Potency, µM (series often up to 46.1 µM), for inactives: top-dose activity, negative = less viability, hits mostly cytotoxic | HT-1080-NT fibrosarcoma viability, CellTiter-Glo ATP luminescence, 48 h;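 note: NT is the 2HG producing partner of a matched IDH1 knockdown line; 0% = DMSO-treated cells and -100% = media-only wells without cells; nearly all actives have a fitted effect of over 55% in size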
#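 Compounds were tested in concentration-response format on HT-1080-NT cells for 48 hours at 37 degrees C. Cell viability came from CellTiter-Glo luminescence; curves were classified by r2, response magnitude and activity.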
# HepG2 viability: HepG2 cytotoxicity, counter-screen for TGF-b inhibitors | HepG2 CAGA-GFP viability, ATP luminescence, 18 h | Potency, µM (doses to about 46.1 µM), for the others: at the highest dose activity change, negative = cytotoxicity, hits mostly cytotoxic | 410,000 compounds, 0.76% hits | AID 588856
#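 HepG2 CAGA-GFP cells (1000/well, DMEM with 1% FBS) received compound, then TGF-beta at 500 pg/mL final, and were incubated 18 hours at 37 degrees C. Viability was read by CellTiter-Glo luminescence. Media-only wells were set as complete cell-killing and DMSO as no toxicity.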
# HT1080 IDH1KD tx: kills HT-1080 cells with IDH1 knockdown. HT-1080 IDH1 knockdown viability, ATP luminescence, 48 h. Potency, µM (series often up to 46.1 µM), inactives show top-dose activity, negative = toxicity, actives largely listed as cytotoxic. 360,000 compounds, 2% hits;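 note: 0% = DMSO wells and -100% = cell-free medium wells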
#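 Luminescent ATP read-out (CellTiter-Glo, 10 min at room temperature) after 48 h compound exposure at 37 °C gave viability of IDH1-knockdown HT-1080 cells. Activity was normalised to DMSO and cell-free wells, then fitted as concentration-response curves.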
# TGFb inhibitor: blocks TGF-b signaling. HepG2 CAGA-GFP TGF-b/SMAD3 reporter, GFP fluorescence, 18 h; TGF-beta stimulated, 500 pg/mL final. Potency, µM (titrated, usually from 46.1 µM), for inactives: at the highest dose activity, negative = inhibition, actives largely listed as inhibitors. 410,000 compounds, 1.2% hits. AID 588855; note: % is set by controls: 0 for no effect and ±100 for the full control effect; nearly all actives have a fitted effect of over 65% in size
#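 HEPG2 CAGA-GFP cells (1000/well, DMEM with 1% FBS) were pre-incubated 2 h at 37 degrees C, given compound by pin tool, then stimulated with TGF-beta at 500 pg/mL final for 18 h before per-cell GFP fluorescence imaging.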
# TDP1 cell CPT: DT40-hTDP1 cell growth loss with CPT; chicken DT40 Tdp1-/-;hTDP1 cells + 20 nM CPT, ATP luminescence, 48 h; Potency, µM (titrated, usually from 46.2 µM), for inactives: top-dose activity change, negative = growth inhibition, usual class: inhibitors; 420,000 compounds, 12% hits; AID 686979; note: % is set by controls: 0 for no effect and ±100 for the full control effect; nearly all actives have a fitted effect of over 55% in size
#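 Chicken DT40 Tdp1-/- cells stably complemented with human TDP1 were seeded at 400 cells/well in medium containing 20 nM camptothecin, exposed to pin-transferred compounds, and grown at 37 °C for at least 48 hr. Viability was read as ATP luminescence.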
# * hit, by the source's call; ? = inconclusive; nt = no result given; ! = repeats disagree; [ ] = remark or other dose. Sampled rows, rich in hits. Any-hit rate of the full collection: about 17%. Calls come from the whole dose curve; as a rule, active = well fitted curve in the direction sought with a large enough effect; inconclusive = small, poorly fitted or top-dose-only effect, or another doubt; inactive = no such curve, though single readings can be large; an effect the other way counts as inactive or inconclusive. Potency is the fitted concentration of half-maximal effect.
SMILES,TDP1 cell noCPT,HT1080NT lethal,HepG2 viability,HT1080 IDH1KD tx,TGFb inhibitor,TDP1 cell CPT
CC1CCN(C(=O)CCl)CC1,16µM*,-10%,-37%,-18%,-30%,?
CCn1c(O)c(C=NCc2cccs2)c(=O)[nH]c1=O,29µM*,12%,-1%,0%,-3%,?
C/C(=N\N=C(N)N)c1ccccc1,18µM*,-2%,-18%,-21%,-17%,?
CC(=O)CC1CCCCN1 (configuration not stated),1%,nt,nt,nt,nt,-2%
COc1ccc(OC(=O)N(C)C[C@@H]2OCc3cnnn3CCCC(=O)N([C@@H](C)CO)C[C@H]2C)cc1,6%,11%,7%,4%,6%,5%
CCOC(=O)[C@]12Cc3cc(C)ccc3[C@H]1N(Cc1ccccc1)C(=O)c1cc(OC)ccc12,21µM*,?,nt,21µM*,nt,?
Cc1ccc(-n2nc3c(N4CCC(C(=O)NCCc5ccccc5)CC4)nnc(C)c3c2C)cc1,5.8µM*,nt,-27%,nt,?,4.6µM*
CCn1c(C)[n+](CC(O)COCC2CC=CCC2)c2ccccc21 (configuration not stated),23µM*,3%,-1%,-24%,-9%,21µM*
O=Cc1c(C(=O)O)n(Cc2ccccc2F)c2ccccc12,-4%,?,19%,-9%,14%,-26%
COc1cc([N+](=O)[O-])c2nc(C)ccc2c1[N+](=O)[O-],10µM*,?,-72%,?,?,9.2µM*
COC(=O)C1=C(c2ccc(C(C)=O)cc2)C[C@@H]2CC[C@H]1N2C(=O)NCCOc1ccccc1Cl,?,7%,-21%,5%,-21%,23µM*
COC(=O)c1cn(C(=O)c2cccc3ccccc23)c2ccccc12,9.2µM*,12µM*,14%,13µM*,8%,8.2µM*
CCOC(=O)c1sc2ccccc2c1NC(=O)c1coc2ccccc2c1=O,?,10%,3%,18%,0%,?
CCOP(=S)(OCC)SCSc1ccc(Cl)cc1,-7%,nt,nt,nt,nt,-10%
NC(=NCc1ccc(Cl)cc1)SCCCc1cnc[nH]1,?,nt,nt,nt,nt,21µM*
CC12CCC3c4ccc(O)c([N+](=O)[O-])c4CCC3C1CCC2=O (configuration not stated),?,-30%,-26%,-14%,-16%,?
O=C(Nc1ccccc1)N1CC[C@@]2(CCCN(C(=O)Oc3ccccc3)C2)C1,-11%,nt,nt,nt,nt,5%
CCCC(=O)O[C@]1(C(=O)COC(=O)CC)[C@@H](C)C[C@H]2[C@@H]3CCC4=CC(=O)C=C[C@]4(C)[C@@]3(F)[C@@H](O)C[C@@]21C,24µM*,nt,nt,nt,nt,?
O=C(CNC(=O)c1ccc(Br)cc1)NCC(=O)OCC(=O)c1ccc([N+](=O)[O-])cc1,-14%,3%,2%,0%,2%,?
Cc1ccc([C@@H]2CC(=O)[C@@H]3CN(S(=O)(=O)c4ccccc4C)[C@H](c4ccc(Cl)cc4)C[C@@H]3N2S(=O)(=O)c2ccc(C)cc2)cc1,26µM*,3%,-2%,-1%,-1%,?
Nc1ccc(Cc2ccc(N)cc2)cc1,-1%,5%,8%,10%,-4%,-14%
Cc1cccc(OP(=O)(Nc2ccc(F)cc2)Oc2cccc(C)c2)c1,?,23µM*,-84%,?,?,-28%
C[C@H]1Cn2cnc(C(=O)Nc3ccc(CNC(=O)OC(C)(C)C)cc3)c2C(=O)N1,13µM*,23%,-4%,2%,3%,?
Clc1ccc(CSC(Cn2ccnc2)c2ccc(Cl)cc2Cl)cc1 (configuration not stated),18µM*,?,-100%,?,?,?
CC1C(C)N1CC(O)Cn1ccnc1[N+](=O)[O-] (configuration not stated),?,1%,2%,5%,-8%,?
SMILES,TDP1 cell noCPT,HT1080NT lethal,HepG2 viability,HT1080 IDH1KD tx,TGFb inhibitor,TDP1 cell CPT
CC1CCCCN1CC(O)c1c[nH]c2ccccc12 (configuration not stated),0%,8%,-17%,5%,-20%,10%
Cc1cc(C)cc(NC(=O)CN2C(=O)CN=C(c3ccccc3)c3cc(Cl)ccc32)c1,?,nt,-46%,nt,?,21µM*
COC1/C=C/C=C(\C)Cc2cc(O)c(Cl)c(c2)N(C)C(=O)CC(OC(=O)C(C)C)C2(C)OC2C(C)C2CC1(O)NC(=O)O2 (configuration not stated),0.15µM*,0.0092µM*,-5%,?,?,0.016µM*
Cc1nc2cc([N+](=O)[O-])ccc2c(=O)n1-c1cccc(Br)c1,18µM*,-10%,-11%,-9%,4%,?
NNC(=O)c1ccc(Cl)cc1,?,5%,-6%,7%,?,?
C[C@H]1CN([C@@H](C)CO)C(=O)c2cc(-c3cccnc3)cnc2O[C@H]1CN(C)Cc1ccc(Oc2ccccc2)cc1,?,0%,-20%,-15%,-11%,?
Cc1cccc(N(CC(=O)NCCSc2ccc(Cl)cc2)S(=O)(=O)c2ccccc2)c1C,?,nt,-20%,nt,?,?
COC(=O)C1=C(c2ccc(-c3ccccc3)c(F)c2)C[C@@H]2CC[C@H]1N2C(=O)N1CCC(O)CC1,9.2µM*,-10%,-23%,-12%,-69%,15µM*
C#CC[N+]1(C)[C@@H]2CC[C@H]1CC(OC(=O)C(CO)c1ccccc1)C2 (some centres not stated),-5%,-2%,1%,0%,22%,14%
CC(=O)O[C@H]1C[C@@H]2OC3C=C(C)CCC3(C)[C@@]1(C)[C@@]21CO1 (some centres not stated),1µM*,?,2%,nt,1.3µM*,0.58µM*
Cc1ccc(CN2C(=O)c3ccccc3Sc3ccc(C(=O)N4CCC5(CC4)OCCO5)cc32)cc1,23µM*,nt,-37%,nt,?,?
C=CCOC(=O)C1=C(C)OC(N)=C(C#N)C12C(=O)N(CN1CCOCC1)c1ccccc12 (configuration not stated),2%,-2%,0%,-9%,-7%,-21%
CCOC(=O)C1(c2ccccc2)CCN(CCC(=O)Nc2cccc(Br)c2)CC1,?,18µM*,-166%,23µM*,?,?
COc1cccc(NC(=O)C2CCN(c3nnc(C)c4c(C)n(-c5ccccc5)nc34)CC2)c1,23µM*,nt,-38%,nt,?,?
COc1ccc2c(c1OC)CN1CCc3cc4c(cc3C1C2)OCO4 (configuration not stated),?,-17%,-14%,-11%,0%,21µM*

# Screening results deposited in PubChem BioAssay by National Center for Advancing Translational Sciences (NCATS).
